# Results: ChEMBL document CHEMBL2218924, “A broad activity screen in support of a chemogenomic map for kinase signalling research and drug discovery” (Biochem J, 2013)
# How the values were obtained:
# [1] = target: Ephrin type-A receptor 5 (Homo sapiens) (UniProt P54756); conditions: at 1 µM
# [2] = target: Ephrin type-A receptor 5 (Homo sapiens) (UniProt P54756); conditions: at 10 µM
# [3] = target: Ephrin type-A receptor 7 (Homo sapiens) (UniProt Q15375); conditions: at 1 µM
# [4] = target: Ephrin type-A receptor 7 (Homo sapiens) (UniProt Q15375); conditions: at 10 µM
# [5] = target: T1, Ephrin type-B receptor 1 (Homo sapiens) (UniProt P54762); conditions: at 1 µM
# T1 sequence (whole entry): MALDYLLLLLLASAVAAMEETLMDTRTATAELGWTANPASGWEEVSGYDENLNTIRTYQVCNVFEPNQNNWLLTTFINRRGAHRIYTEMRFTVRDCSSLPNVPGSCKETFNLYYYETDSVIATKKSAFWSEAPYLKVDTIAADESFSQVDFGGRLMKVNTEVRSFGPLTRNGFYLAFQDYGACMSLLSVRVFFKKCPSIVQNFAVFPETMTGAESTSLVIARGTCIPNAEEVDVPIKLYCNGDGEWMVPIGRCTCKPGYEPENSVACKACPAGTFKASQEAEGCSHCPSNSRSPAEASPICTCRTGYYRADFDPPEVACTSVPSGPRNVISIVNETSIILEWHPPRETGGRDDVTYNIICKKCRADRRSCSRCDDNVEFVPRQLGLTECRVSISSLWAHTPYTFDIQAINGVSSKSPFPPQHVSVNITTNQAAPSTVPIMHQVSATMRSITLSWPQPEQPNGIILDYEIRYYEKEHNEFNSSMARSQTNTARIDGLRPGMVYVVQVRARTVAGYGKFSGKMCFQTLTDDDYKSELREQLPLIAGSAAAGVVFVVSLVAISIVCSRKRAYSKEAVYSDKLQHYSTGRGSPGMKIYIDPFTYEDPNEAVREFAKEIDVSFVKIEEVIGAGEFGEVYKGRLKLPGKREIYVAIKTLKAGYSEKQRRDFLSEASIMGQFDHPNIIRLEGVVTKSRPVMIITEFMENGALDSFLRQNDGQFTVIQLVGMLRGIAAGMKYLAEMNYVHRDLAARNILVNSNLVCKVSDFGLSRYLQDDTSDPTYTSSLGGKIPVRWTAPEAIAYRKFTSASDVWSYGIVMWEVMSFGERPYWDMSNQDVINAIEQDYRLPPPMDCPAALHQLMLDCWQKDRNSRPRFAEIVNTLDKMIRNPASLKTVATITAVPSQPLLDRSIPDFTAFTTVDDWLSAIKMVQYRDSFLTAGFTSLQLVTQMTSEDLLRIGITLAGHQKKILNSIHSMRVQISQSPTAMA
# [6] = target: T1, Ephrin type-B receptor 1 (Homo sapiens); conditions: at 10 µM
# [7] = target: T2, Ephrin type-B receptor 4 (Homo sapiens) (UniProt P54760); conditions: at 1 µM
# T2 sequence (whole entry): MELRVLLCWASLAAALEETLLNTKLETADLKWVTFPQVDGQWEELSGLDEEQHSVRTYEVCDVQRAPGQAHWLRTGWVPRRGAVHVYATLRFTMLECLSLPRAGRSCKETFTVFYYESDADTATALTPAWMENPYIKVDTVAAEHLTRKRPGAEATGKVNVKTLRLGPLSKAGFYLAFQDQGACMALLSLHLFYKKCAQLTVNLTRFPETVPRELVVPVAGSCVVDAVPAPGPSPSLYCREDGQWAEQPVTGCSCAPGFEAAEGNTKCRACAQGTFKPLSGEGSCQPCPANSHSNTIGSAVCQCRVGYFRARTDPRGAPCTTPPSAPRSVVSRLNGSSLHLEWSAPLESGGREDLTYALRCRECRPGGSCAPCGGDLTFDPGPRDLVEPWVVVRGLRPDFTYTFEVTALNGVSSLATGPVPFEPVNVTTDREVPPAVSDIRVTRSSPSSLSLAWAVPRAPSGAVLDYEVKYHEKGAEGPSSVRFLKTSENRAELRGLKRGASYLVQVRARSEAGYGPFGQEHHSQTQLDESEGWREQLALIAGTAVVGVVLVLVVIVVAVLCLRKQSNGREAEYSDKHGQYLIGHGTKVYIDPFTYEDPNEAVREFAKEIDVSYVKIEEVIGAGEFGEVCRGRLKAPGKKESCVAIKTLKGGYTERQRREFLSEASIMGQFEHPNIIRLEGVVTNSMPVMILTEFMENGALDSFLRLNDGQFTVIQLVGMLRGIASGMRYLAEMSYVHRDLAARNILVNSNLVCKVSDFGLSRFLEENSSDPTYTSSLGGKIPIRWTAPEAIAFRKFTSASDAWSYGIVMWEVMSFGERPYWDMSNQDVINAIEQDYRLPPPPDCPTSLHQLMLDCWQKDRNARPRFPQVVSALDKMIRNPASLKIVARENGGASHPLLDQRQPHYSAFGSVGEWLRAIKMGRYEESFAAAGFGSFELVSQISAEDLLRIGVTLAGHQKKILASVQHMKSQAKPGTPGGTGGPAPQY
# [8] = target: T2, Ephrin type-B receptor 4 (Homo sapiens); conditions: at 10 µM
# [9] = target: Receptor tyrosine-protein kinase erbB-4 (Homo sapiens) (UniProt Q15303); conditions: at 1 µM
# Receptor tyrosine-protein kinase erbB-4 (Homo sapiens), sequence (Q15303 whole entry): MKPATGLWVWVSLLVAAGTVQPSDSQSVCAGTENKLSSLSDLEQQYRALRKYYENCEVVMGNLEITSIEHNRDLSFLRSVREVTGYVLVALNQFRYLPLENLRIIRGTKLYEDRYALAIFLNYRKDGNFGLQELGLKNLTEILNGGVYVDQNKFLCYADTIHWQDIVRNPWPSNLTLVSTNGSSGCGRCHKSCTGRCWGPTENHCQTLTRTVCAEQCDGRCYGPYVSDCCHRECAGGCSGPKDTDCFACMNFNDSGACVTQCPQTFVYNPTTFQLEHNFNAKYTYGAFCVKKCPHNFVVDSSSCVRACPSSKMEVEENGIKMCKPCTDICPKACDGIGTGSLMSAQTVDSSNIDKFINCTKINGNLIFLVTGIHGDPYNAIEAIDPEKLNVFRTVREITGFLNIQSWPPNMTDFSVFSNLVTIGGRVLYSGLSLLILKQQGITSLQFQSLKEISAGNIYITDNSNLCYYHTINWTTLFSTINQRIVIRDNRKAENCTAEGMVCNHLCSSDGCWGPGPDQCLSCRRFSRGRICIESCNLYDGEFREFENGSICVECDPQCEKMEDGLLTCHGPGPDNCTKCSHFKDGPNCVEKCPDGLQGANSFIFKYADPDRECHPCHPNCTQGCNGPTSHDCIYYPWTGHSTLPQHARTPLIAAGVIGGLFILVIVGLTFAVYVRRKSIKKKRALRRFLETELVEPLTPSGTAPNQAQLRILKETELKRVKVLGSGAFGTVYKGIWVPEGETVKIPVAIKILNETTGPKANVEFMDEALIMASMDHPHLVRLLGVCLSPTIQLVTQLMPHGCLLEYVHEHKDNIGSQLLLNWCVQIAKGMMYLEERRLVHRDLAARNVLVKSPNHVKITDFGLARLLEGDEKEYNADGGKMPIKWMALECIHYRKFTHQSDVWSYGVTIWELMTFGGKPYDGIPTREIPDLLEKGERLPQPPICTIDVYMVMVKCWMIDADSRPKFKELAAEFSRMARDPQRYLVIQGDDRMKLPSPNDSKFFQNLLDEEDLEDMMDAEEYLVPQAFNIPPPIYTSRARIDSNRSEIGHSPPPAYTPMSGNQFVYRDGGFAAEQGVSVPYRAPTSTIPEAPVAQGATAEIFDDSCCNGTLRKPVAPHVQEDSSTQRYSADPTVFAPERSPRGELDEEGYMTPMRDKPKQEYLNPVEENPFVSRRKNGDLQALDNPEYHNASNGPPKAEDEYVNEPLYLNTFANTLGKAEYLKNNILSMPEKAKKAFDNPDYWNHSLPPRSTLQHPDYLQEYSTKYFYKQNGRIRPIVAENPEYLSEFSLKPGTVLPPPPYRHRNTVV
# [10] = target: Receptor tyrosine-protein kinase erbB-4 (Homo sapiens) (UniProt Q15303); conditions: at 10 µM
# [11] = target: Focal adhesion kinase 1 (Homo sapiens) (UniProt Q05397); conditions: at 1 µM
# Focal adhesion kinase 1 (Homo sapiens), sequence (Q05397 2-1052 limits assumed): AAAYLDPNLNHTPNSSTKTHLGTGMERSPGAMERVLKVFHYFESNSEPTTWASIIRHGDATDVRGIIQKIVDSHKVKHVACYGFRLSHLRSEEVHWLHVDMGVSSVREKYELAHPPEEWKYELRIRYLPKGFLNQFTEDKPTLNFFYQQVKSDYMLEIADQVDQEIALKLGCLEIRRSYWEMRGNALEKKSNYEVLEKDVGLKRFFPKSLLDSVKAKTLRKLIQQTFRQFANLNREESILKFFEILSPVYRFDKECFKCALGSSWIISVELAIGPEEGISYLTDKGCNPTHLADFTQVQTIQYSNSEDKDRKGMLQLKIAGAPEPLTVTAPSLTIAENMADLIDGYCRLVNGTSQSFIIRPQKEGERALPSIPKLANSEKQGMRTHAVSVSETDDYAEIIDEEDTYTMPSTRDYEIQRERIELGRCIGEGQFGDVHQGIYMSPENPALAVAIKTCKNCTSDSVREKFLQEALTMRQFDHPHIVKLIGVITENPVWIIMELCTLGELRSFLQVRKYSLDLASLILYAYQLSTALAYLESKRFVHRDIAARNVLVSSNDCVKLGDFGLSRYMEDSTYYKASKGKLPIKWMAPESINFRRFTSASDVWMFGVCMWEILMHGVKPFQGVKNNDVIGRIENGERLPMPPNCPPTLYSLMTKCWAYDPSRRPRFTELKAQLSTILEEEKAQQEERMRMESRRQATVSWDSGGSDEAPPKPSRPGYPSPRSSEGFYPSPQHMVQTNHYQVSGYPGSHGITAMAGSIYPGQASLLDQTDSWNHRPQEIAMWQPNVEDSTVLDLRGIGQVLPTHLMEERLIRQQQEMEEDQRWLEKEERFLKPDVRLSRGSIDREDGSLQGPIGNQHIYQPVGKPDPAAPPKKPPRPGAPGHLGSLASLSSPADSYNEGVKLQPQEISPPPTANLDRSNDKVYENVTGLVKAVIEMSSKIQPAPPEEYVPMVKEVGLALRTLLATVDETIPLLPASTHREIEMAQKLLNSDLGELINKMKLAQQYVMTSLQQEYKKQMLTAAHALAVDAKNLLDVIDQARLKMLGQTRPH
# Ephrin type-A receptor 7 (Homo sapiens), sequence (Q15375 28-998 limits assumed): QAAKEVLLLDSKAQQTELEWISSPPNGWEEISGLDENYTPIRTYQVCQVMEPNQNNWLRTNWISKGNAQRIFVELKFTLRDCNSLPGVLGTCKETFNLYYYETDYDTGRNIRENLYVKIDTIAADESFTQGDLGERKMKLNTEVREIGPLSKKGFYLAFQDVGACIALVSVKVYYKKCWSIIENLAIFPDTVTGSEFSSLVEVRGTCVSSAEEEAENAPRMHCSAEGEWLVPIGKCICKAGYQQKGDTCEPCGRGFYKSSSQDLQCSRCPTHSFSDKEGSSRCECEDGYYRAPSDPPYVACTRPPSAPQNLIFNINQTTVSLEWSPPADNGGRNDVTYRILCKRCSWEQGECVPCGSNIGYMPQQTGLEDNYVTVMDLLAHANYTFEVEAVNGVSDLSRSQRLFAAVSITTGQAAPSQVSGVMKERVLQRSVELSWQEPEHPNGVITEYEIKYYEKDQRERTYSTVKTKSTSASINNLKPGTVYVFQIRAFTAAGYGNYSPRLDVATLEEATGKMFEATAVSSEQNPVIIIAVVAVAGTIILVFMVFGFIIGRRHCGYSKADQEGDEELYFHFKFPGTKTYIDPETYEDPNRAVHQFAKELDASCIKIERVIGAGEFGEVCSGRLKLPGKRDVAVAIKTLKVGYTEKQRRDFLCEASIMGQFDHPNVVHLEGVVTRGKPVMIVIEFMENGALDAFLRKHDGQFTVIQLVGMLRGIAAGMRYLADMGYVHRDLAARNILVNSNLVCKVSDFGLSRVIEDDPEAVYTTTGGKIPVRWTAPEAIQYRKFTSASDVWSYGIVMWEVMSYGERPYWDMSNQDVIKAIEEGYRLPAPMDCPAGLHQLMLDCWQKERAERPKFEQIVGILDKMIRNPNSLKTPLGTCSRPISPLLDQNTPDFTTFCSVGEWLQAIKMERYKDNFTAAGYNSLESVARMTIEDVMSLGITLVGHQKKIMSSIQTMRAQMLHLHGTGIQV
# Ephrin type-A receptor 5 (Homo sapiens), sequence (P54756 whole entry): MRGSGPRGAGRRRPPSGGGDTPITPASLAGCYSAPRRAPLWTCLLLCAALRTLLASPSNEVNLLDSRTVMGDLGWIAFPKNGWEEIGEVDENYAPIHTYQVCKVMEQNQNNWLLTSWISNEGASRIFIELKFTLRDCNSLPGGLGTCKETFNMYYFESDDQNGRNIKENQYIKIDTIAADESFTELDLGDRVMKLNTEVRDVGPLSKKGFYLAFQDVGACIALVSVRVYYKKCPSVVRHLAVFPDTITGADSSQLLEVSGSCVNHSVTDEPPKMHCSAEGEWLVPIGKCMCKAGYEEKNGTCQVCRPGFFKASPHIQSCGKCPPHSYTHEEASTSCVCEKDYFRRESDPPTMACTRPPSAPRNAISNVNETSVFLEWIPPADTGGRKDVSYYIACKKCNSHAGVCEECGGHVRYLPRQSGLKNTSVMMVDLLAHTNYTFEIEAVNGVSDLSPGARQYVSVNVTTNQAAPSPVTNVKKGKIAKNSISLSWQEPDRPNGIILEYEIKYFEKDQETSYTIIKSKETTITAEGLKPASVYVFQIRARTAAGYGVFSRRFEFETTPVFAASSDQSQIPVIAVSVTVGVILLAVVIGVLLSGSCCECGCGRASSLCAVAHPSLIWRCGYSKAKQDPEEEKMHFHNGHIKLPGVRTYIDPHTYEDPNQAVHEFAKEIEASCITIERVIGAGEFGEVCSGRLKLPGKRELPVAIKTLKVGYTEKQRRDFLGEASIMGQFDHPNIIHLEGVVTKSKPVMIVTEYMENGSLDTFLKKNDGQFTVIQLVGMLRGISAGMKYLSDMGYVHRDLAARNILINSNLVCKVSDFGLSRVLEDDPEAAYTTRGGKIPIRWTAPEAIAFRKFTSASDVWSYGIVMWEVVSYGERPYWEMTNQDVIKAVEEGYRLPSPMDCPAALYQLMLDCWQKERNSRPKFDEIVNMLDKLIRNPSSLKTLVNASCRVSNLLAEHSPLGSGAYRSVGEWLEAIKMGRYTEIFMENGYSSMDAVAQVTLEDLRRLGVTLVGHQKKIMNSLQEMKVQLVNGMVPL
SMILES,residual activity [1],residual activity [2],residual activity [3],residual activity [4],residual activity [5],residual activity [6],residual activity [7],residual activity [8],residual activity [9],residual activity [10],residual activity [11]
COc1ccc(Cl)cc1NC(=O)Nc1cc(C)nc2ccccc12,97%,86%,83%,56%,88%,68%,96%,100%,96%,80%,127%
CCN1/C(=C/C(C)=O)Sc2ccc(OC)cc21,–,–,–,–,–,–,–,–,75%,69%,–
O=C1Nc2ccccc2/C1=C\c1c(Cl)[nH]c2ccccc12,118%,–,–,–,–,–,117%,134%,–,–,–
O=C1NC(=O)C(c2c[nH]c3ccccc23)=C1c1c[nH]c2ccccc12,–,–,99%,67%,83%,39%,–,82%,–,73%,122%
